Compounds with a hit are over-represented: about 9.9% of the library has one in this group of screens.
IL-1B inflam inh = inhibitors of inflammasome signaling (IL-1 beta secretion); AID 743279; 4.7% of 360,000 active; THP-1 LPS/ATP IL-1B secretion, AlphaLISA, 16 h; stronger effect = lower value; activity change, % at 57.5 µM; in the data active = activity change below about -50%; inconclusive = mostly about -30% to -49%
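Secreted IL-1B measured by AlphaLISA bead assay after 16 h compound exposure of THP-1 cells; compounds (final up to 57.5 uM) added 1 h before LPS (250 ng/mL) and ATP (1.25 mM) stimulation; lower signal means less secretion.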
MCF10A rerep = induces DNA re-replication in MCF 10a normal breast cells; MCF 10A DNA re-replication, Hoechst nuclear intensity, 48 h; Potency, µM (titrated, usually from 46.1 µM), hits mostly activators; 2.9% of 350,000 active; AID 624296; also: nearly all actives have a fitted effect of over 50% in size
KB-V1 MDR tox = KB-V1 MDR subline cytotoxicity. KB-V1 MDR cells viability, CellTiter-Glo, 72 h. Potency, µM (titrated, usually from 46.1 µM), usual class: cytotoxic. 3.4% of 400,000 active. AID 1347076; also: nearly all actives have a fitted effect of over 60% in size
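Compound-treated KB-V1 multidrug-resistant cells, 72 h, 37 degrees C; viability by CellTiter-Glo. Fitted qHTS curves give the values.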
KB-3-1 tox = KB-3-1 parental cell cytotoxicity; KB-3-1 viability, CellTiter-Glo ATP luminescence, 72 h; Potency, µM (top dose mostly 46.1 µM), actives largely listed as cytotoxic; 1.4% of 400,000 active; AID 1347075; also: nearly all actives have a fitted effect of over 60% in size
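Using CellTiter-Glo luminescence, growth of non-resistant KB-3-1 adenocarcinoma cells is assessed 72 h after pin-tool compound addition at 37 °C. Normalized responses across the concentration series yield fitted curves.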
SW480 rerep = DNA re-replication induction in SW480 cells; SW480 DNA re-replication, Hoechst DNA content imaging, 48 h; Potency, µM (series often up to 46.1 µM), hits mostly activators; 1.8% of 340,000 active; also: nearly all actives have a fitted effect of over 55% in size
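Image-based read-out: total Hoechst fluorescence of nuclei (405 nm excitation, 500-530 nm emission), with hits raising the fraction of high-intensity nuclei. SW480 colon cells incubated 48 hr with compounds at 37 C.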
Hits are given with their value; . = inactive; ? = inconclusive; / = no result shown; + = active, no number. Unless noted, calls follow the shape of the dose curve; as a rule, active = well fitted curve in the direction sought with a large enough effect; inconclusive = small, poorly fitted or top-dose-only effect, or another doubt; inactive = no such curve, though single readings can be large; an effect the other way counts as inactive or inconclusive.

SMILES	IL-1B inflam inh	MCF10A rerep	KB-V1 MDR tox	KB-3-1 tox	SW480 rerep
Cc1ccc(NC(=O)Nc2ccc3c(c2)N(C)C(=O)CS3)cc1C	?	.	.	.	.
CN(C)S(=O)(=O)c1cccc(NC(=O)c2cccc(NS(=O)(=O)c3ccccc3)c2)c1	-60	.	?	12µM	.
CO[C@H]1CN(C)C(=O)c2ccc(NC(=O)C3CCC3)cc2OC[C@H](C)N(Cc2ccc(F)cc2)C[C@@H]1C	-70	/	.	?	/
O=C(N/N=C/c1cccnc1)c1cc(-c2ccc(Cl)cc2)nc2ccccc12	.	?	?	.	.
COc1cc(C(=O)OCC(=O)N2CCN(S(=O)(=O)c3ccc(C)cc3C)CC2)c([N+](=O)[O-])cc1OC	.	.	9.2µM	.	.
Cc1cc(C)cc(NC(=S)NCCSc2ccc(Cl)cc2)c1	-202	21µM	.	.	.
O=C(CCC(=O)c1ccc(Oc2ccccc2)cc1)Nc1cccc(Cl)c1	.	.	.	.	.
Cc1c(C(=O)OC/C(O)=C(\C#N)c2nc3ccccc3[nH]2)oc2ccccc12	?	14.6µM	.	.	?
Cc1ccc(O)c(C2=NCCNC(C(F)(F)F)=C2)c1	.	.	.	.	.
CCOC(=O)c1cocc1C(=O)O	.	.	?	.	.
O=C(CSc1oc(-c2cccs2)nc1S(=O)(=O)c1ccccc1)NC1CCCCC1	.	.	3.7µM	.	.
O=C(Nc1ccc2c(c1)OCO2)C(=O)c1c[nH]c2ccccc12	.	.	.	6.51µM	.
CC(C)(CNC(=O)/C=C/c1ccc(F)cc1)CNC(=O)/C=C/c1ccc(F)cc1	-87.6	.	?	.	.
COc1cc2cc(CN(CCc3cccc(C)c3)C(=S)NCCCN3CCOCC3)c(=O)[nH]c2cc1OC	-61.7	.	.	.	.
Cc1cc(C(=O)CN2C(=O)C(=O)N(CC(C)C)C2=O)c(C)n1C1CC1	.	.	18.4µM	.	?
CC(C#N)(Cc1ccccc1)Nc1ccccc1 (stereo not given)	.	.	?	.	.
COc1cc(Cl)c(C)cc1Nc1nc2ccccc2c2nnc(C)n12	/	/	.	.	/
CN1/C(=C\C(=O)C[n+]2ccc3ccccc3c2)C(C)(C)c2ccccc21	-53	?	.	?	?
CCOc1ccc(OCC)c(NC(=O)CCn2c(=O)oc3ccccc32)c1	.	.	8.2µM	.	.
COC(=O)c1nn(-c2c(C)n(C)n(-c3ccccc3)c2=O)cc1O	.	4.1µM	.	.	.
Cc1nn(C)c(C)c1S(=O)(=O)NC1CCCC1	.	.	.	.	.
CCN1/C(=C/c2cc[n+](CCCS(=O)(=O)[O-])c3ccccc23)Sc2ccccc21	.	.	.	.	.
Cc1cc(C)nc(SCC(=O)Nc2sc3c(c2C#N)CCC(C)C3)n1 (stereo not given)	.	.	?	.	.
CS(=O)(=O)N(CC(=O)N1CCCC1)Cc1ccc(Cl)c(Cl)c1	.	.	.	.	.
O=C(CC1CCCC1)Nc1ccc(Br)cc1	-56	.	.	.	.
SMILES	IL-1B inflam inh	MCF10A rerep	KB-V1 MDR tox	KB-3-1 tox	SW480 rerep
CC(=O)NC1=NN(C(C)=O)C(C)(c2cccs2)S1 (stereo not given)	.	1.3µM	.	?	12µM
Cc1ccc(C)c(-n2nnnc2Sc2nnnn2-c2ccccc2)c1	-108.9	5.8µM	.	?	9.2µM
C=CCc1cccc(/C=N/NC(=O)CCCNc2ccc(C)cc2)c1O	.	?	23µM	?	?
O=C(Nc1cccc(F)c1)C1CCCN1S(=O)(=O)c1cccc2cccnc12 (stereo not given)	.	.	.	.	.
COc1ccccc1C(O)c1nccn1Cc1ccccc1 (stereo not given)	/	/	.	.	/
N#CCSc1nc2ccc(N3CCCCC3)cc2c(=O)n1Cc1ccccc1	.	16µM	?	.	21µM
CCN(c1ccc(OC)cc1)S(=O)(=O)c1ccc2c(c1)CCN2C(=O)CCC(=O)O	.	.	.	.	?
CCOC(=O)c1nc2cc3n(c(C)c-2c1C)C(C)C(C)=C3C (stereo not given)	-62	.	.	?	.
Cc1ccc(C(=O)CSc2nc(N)cc(=O)[nH]2)cc1C	.	.	.	.	.
CCCCC[C@@H](C)N1C[C@@H](COCc2ccccc2)Oc2cc(N3CCC[C@@H]3CO)ccc2S1(=O)=O	.	/	16.4µM	?	/
CCOP(=O)(OCC)c1nc(-c2ccc(Cl)cc2Cl)oc1N1CCCCC1	-113.1	16.4µM	?	.	.
CC(=O)c1ccc(NC(=O)C2CCN(S(=O)(=O)c3cccs3)CC2)cc1	.	.	.	.	.
CCCCC[C@@H](C)N1C[C@H](COCc2ccccc2)Oc2cc(N3CC[C@@H](N(C)C)C3)ccc2S1(=O)=O	-91.9	/	16.4µM	?	/

Bioassay records: PubChem BioAssay, National Center for Advancing Translational Sciences (NCATS)
